Measured values taken from PubChem BioAssay AID1251 (SRMLSC, 2008).
The campaign covered roughly 200,000 compounds. About 720 (0.36%) were called active. Shown is part of a subset that was picked to be rich in actives. Values without a mark were called inactive. Rule as the data show it: active = inhibition above about 30%; inactive = the rest, inconclusive results apart.

Assay: antivirals against arbovirus infection, primary screen, cell-based, full library, 10K replicate subset (AID 1251)
Details: arbovirus infection cell-based antiviral screen, at 10 µM, active compounds read high

Compound | inhibition
COCCn1c(C)cc(C(=O)CSc2nc3ccccc3c(=O)n2C(C)COC)c1C (stereo not given) | 8.78%
COc1ccccc1N1CCN(CCCCOc2ccc(F)cc2)CC1 | 13.4%
O=C(Nc1ccn(Cc2ccc(F)cc2)n1)c1ccncc1 | 3.28%
CCc1ccc(/C=C2\SC(N3CCOCC3)=NC2=O)cc1 | -6.68%
CCCc1nc(NCc2ccc3c(c2)OCO3)c2nnn(Cc3ccccc3Cl)c2n1 | -16.2%
O=C(c1ccncc1)N1CCN(c2ccc3ccccc3n2)CC1 | 5.37%
O=C(COc1ccccc1Cl)Nc1ccc(C(=O)c2ccc(C(=O)O)cc2)cc1 | 1.44%
COc1ccccc1N1CCN(C(=O)c2ccc(Cl)c(S(=O)(=O)N3CCCC3)c2)CC1 | 4.9%
Cc1ccc(N2C(=O)C(CC(=O)Nc3cccc(F)c3)N(CCc3ccncc3)C2=O)cc1 (stereo not given) | 7.79%
O=C(O)/C=C/c1cn(Cc2ccccc2)nc1-c1cccs1 | 9.79%
Cc1ccc(N2CCN(C3=NC(=O)/C(=C\c4cccs4)S3)CC2)cc1 | 6.43%
CN(C)NC(=O)C(NC(=O)c1ccc(N)cc1)C12CC3CC(CC(C3)C1)C2 (stereo not given) | 5.7%
CCOc1cc(NC(=S)NCCCN(C)C)c(OCC)cc1NC(=O)C1CC1 | 5.58%
COc1ccc(/C=N/NC(=O)C(C)N(c2ccc(OC)cc2)S(C)(=O)=O)cc1 (stereo not given) | -1.77%
COc1ccc(N2C(=O)C(CC(=O)Nc3ccccc3)N(Cc3ccc(OC)c(OC)c3)C2=O)cc1 (stereo not given) | 0.98%
COc1ccc2cc(CCl)c(Cl)nc2c1 | -7.11%
Cc1cc(C)c(NC(=O)c2oc3ccccc3c2COc2ccccc2)c(C)c1 | 32.5% (active)
O=C(Nc1ccn(Cc2ccccc2)n1)c1cccc(F)c1 | -18.6%
CCSc1nnc(NC(=O)Cc2ccccc2OC)s1 | 3.03%
CCOC(=O)c1sc(=S)n(-c2cccc(OC)c2)c1N | 0.93%

Compound | inhibition
COc1cc(NC(=O)COc2ccccc2Cl)ccc1NC(=O)C(C)C | -3.4%
O=c1nc(N/N=C/c2ccco2)cn[nH]1 | -4.7%
Cc1ccc(-c2cc(C(F)(F)F)n3ncc(C(=O)N4CCCCC4c4cccnc4)c3n2)cc1 (stereo not given) | -9.25%
CCOC(=O)c1sc(=S)n2c1[nH]c(=O)c1ccc(C(=O)OC)cc12 | 32.4% (active)
C/C(CCc1ccccc1)=N\NC(=O)c1ccc(CN2CCOCC2)cc1 | -3.19%
COc1cc(NS(=O)(=O)c2ccc(NC(=O)c3ccc(S(=O)(=O)N4CCCCC4)cc3)cc2)ncn1 | -0.14%
CSc1ccccc1NC(=O)CN(C)CC(=O)Nc1ccc(Cl)cc1[N+](=O)[O-] | 9.71%
CCn1c(Cc2ccccc2)nnc1SCc1nc2ccccc2c(=O)[nH]1 | 5.28%
CN(C)c1ccc(C(CC(=O)O)C(=O)O)cc1 (stereo not given) | 2.46%
COc1ccccc1N1CCN(Cc2ccc(OC)c3ccccc23)CC1 | 31.9% (active)
COC(=O)c1ccc(NC(=O)c2cc(Cl)ccc2OC)cc1 | -17.6%
CCOC(=O)c1ccccc1N1C(=O)C2Sc3[nH]c(=O)sc3C(/C=C/c3ccccc3)C2C1=O (stereo not given) | -0.3%
Cc1c(Cl)cccc1NC(=S)NCc1ccc2c(c1)OCO2 | -9.04%
COc1cccc(-n2c(SCC(=O)c3c[nH]c4ccccc34)nc3ccccc3c2=O)c1 | 5.13%
O=c1[nH]c(CN2CCOCC2)nc2scc(-c3ccccc3)c12 | 5.07%
Cc1ccc(C(=O)N/C(=C\c2ccco2)C(=O)N2CCSCC2)cc1C | 4.17%
COCC(C)NCc1cc(Br)ccc1OC (stereo not given) | 5.99%
O=C(CN(CC1CCCO1)C(=O)CNS(=O)(=O)c1ccc(F)cc1)NCc1ccco1 (stereo not given) | 2.42%
CC(=O)c1cc(C#N)c(SCC(=O)C(C)(C)C)nc1C | -12.4%
NC(=O)CC[C@@H]1NC(=O)[C@@H]2CCCN2C(=O)c2cc([N+](=O)[O-])cc(F)c2NCCC[C@@H](C(N)=O)NC1=O | 8.77%

Compound | inhibition
O=C(C1=C[C@H](C2CC2)C[C@H](OCc2ccc(CO)cc2)O1)N1CCN(Cc2ccccc2)CC1 | 4.26%
CCCn1c(N)c(C(=O)CSc2nnc(-c3cccnc3)n2-c2ccc(C)cc2C)c(=O)[nH]c1=O | 6.05%
CCn1c(CSCc2c(Cl)cccc2Cl)n[nH]c1=S | 10.9%
O=c1c2c(ncn1Cc1ccccc1)nc1n2CCC1 | -1.22%
O=C(Nc1ccn(Cc2ccccc2)n1)c1n[nH]c([N+](=O)[O-])c1Cl | 50.2% (active)
CCOC(=O)c1oc2ccccc2c1NC(=O)c1cccs1 | -1.76%
CCOC(=O)Cn1c(N)c(C(=O)OC)sc1=S | 0.02%
COCc1c(C(=O)OCc2c(C)noc2C)oc2ccccc12 | 3.37%
O=C(CSc1ncn[nH]1)NCc1ccc2c(c1)OCO2 | 2.87%
Cc1nc(Nc2ccc3c(c2)OCCO3)c2nnn(Cc3ccccc3Cl)c2n1 | 51.5% (active)
C/C(=N\N=C(N)N)c1ccc(Cl)cc1 | -24.2%
Cc1cc(C(=O)NNC(=O)CCC2CCCCC2)c(C)o1 | -2.2%
COc1ccc2c(c1)CCC/C2=N\OC(=O)c1ccccc1F | -1.6%
CC(=O)NC(NC(=S)Nc1c(C)n(C)n(-c2ccccc2)c1=O)C(Cl)(Cl)Cl (stereo not given) | 7.15%
COc1ccc(CCNC(=O)/C(C#N)=C2\N=C(NC(=O)c3cccs3)c3ccccc32)cc1 | 1.79%
O=C(COC(=O)C12CC3CC(CC(O)(C3)C1)C2)NC12CC3CC(CC(C3)C1)C2 | 5.43%
COc1cc(OC)cc(C(=O)OCC(=O)Nc2sccc2C(N)=O)c1 | 4.53%
CC(C)(C)C(=O)NCCCNc1ccc([N+](=O)[O-])cc1 | 1.95%
CCCCCC(=O)NC(=S)NNC(=O)c1ccc([N+](=O)[O-])cc1 | -18%
CC(=O)Nc1ccc(NC(=O)COc2ccccc2C(=O)Nc2cccc(Cl)c2Cl)cc1 | 33.1% (active)
